Measured values from PubChem BioAssay (EPA / NIEHS).
Calls of active or inactive are those of the source. The calls were made as follows: active = hit-call score of the fitted dose curve at least 0.9, where 1 is the maximum; inactive = score below 0.9.

Read-out: JUN Transcription Factor, JUN (gene 3725)
Experiment: LTEA_HepaRG_JUN: Life Technologies and Expression Analysis (LTEA) Assay for JUN Transcription Factor using HepaRG (AID 2283513)
Conditions: mRNA level, 48 h; actives raise or lower the signal
Procedure: LTEA_HepaRG is a cell based, multiplexed-readout assay that uses HepaRG, a human liver cell line, with measurements taken at 48 hours after chemical dosing on a 96-well plate.LTEA_HepaRG_JUN is one of 102 assay component(s) measured in the LTEA HepaRG cell culture assay. It is a marker of Cell proliferation, survival, death.Data from the assay component LTEA_HepaRG_JUN was analyzed into 1 endpoint. This assay endpoint, LTEA_HepaRG_JUN, was analyzed with bidirectional fitting relative to DMSO as the negative control and baseline of activity. Using a type of inducible reporter, measures of mRNA induction for gain or loss-of-signal activity can be used to understand regulation of transcription factor activity. To generalize the intended target to other relatable targets, this assay endpoint is annotated to the dna binding intended target family, where the subfamily is basic leucine zipper.
A total of 1060 chemcials from the ToxCast library were tested in eight-point concentration-response experiments. Cell culture and cytotoxicity assays were conducted at Thermo Fisher Scientific's Custom Services facility (Madison, WI). A single lot of human HepaRG cells (Thermo Fisher Scientific, Frederick, MD) was used for the cell culture experiments. 96-well format collagen type I coated plates of human HepaRG cells were prepared using established methods. Briefly, cryopreserved HepaRG cells were thawed, plated at a density of approximately 100,000 cells/well in HepaRG Thaw, Plate, and General Purpose media (HPRG770, Thermo Fisher Scientific), and incubated for 48 hours. 0.5% DMSO was selected as vehicle control to balance the requisite need of DMSO in HepaRG cultures to maintain differentiation (for example, baseline metabolism, proportions of hepatocytes vs. cholangiocytes), while enabling further hepatic receptor pathway activation (for example, PXR and CAR) in response to chemical exposure. 48 hours after plating, the culture medium was replaced with HepaRG Serum-Free Incudtion Media. Cells were exposed to each test chemical in duplicate and maintained in CO2 incubators for another 48 hours. Chemical plates were thawed to room temperature and 200x concentrations of treatment groups were prepared. 8-point conentration-reponse curves were made with the highest exposure at 100 uM, followed by half-log dilutions, all in 0.5% DMSO. Each test plate contained variouse controls, induction positive controls (1mM phenobarbital), cytotoxicity positive controls ([…] aflatoxin B1), vehicle controls (0.5% DMSO), and total lysis controls (0.5% DMSO). Cell morphology images were taken using an Essen IncuCyte FLR automated microscope, with six 96-well plates imaged in about 24 minutes. Images were captured and exported and JPEG files. Spent culture media was transfered to black-well plates for the LDH assay, and remaining media was sorted at -80 C for later use. Cells were treated with RLT buffer and frozen until shipped for gene expression analysis. Total RNA was isolated from the cell suspension in 75 uL of Buffer RLT (Qiagen, Germantown, MD 20874) by Quintiles/Expression Analysis (Durham, NC) using a custom isolation procedure. Total RNA from each plate well was transferred to a preamplification plate. Fluidigm's 96.96 Dynamic ArrayTM (Fluidigm, Amsterdam, the Netherlands) technology was used for gene expression analyses by quantitative reverse transcription polymerase chain reaction (qRT-PCR, performed by Quintiles/Expression Analysis, Durham, NC)89. Standard TaqManTM Assays (Applied Biosystems/ThermoFisher Scientific, Foster City, CA) were used to assess the expression of 93 genes selected based on their selectivity and sensitivity to important hepatic receptors known to be modulated by environmental chemicals; importance in human hepatocyte functionality; and hepatotoxicity. […]

| SMILES | outcome |
| --- | --- |
| O=C(O)C1C(C(=O)O)C2(Cl)C(Cl)=C(Cl)C1(Cl)C2(Cl)Cl (stereo not given) | inactive |
| OCC1CO1 (stereo not given) | inactive |
| Cc1cccc(N)c1 | inactive |
| ClC(Cl)c1ccccc1 | inactive |
| CCCCc1ccccc1 | inactive |
| CCCCN(CCCC)N=O | inactive |
| CCCCN(CCCC)SN(C)C(=O)Oc1cccc2c1OC(C)(C)C2 | inactive |
| c1nc[nH]n1 | inactive |
| CCN(CC)c1ccccc1 | inactive |
| CCCN(CCC)c1c([N+](=O)[O-])cc(C(C)C)cc1[N+](=O)[O-] | inactive |
| CCCCCCCc1ccc(O)cc1 | inactive |
| O=P1(N(CCCl)CCCl)NCCCO1 (stereo not given) | inactive |
| O=C(O)C(Cl)Cl | inactive |
| CCC(C)(C)c1ccc(O)cc1 | inactive |
| CC(C)(C)c1ccc(O)cc1 | inactive |
| c1ccc2c(c1)Nc1ccccc1S2 | inactive |
| [N-]=[N+]=[N-] | inactive |
| Cc1ccc(O)cc1C | inactive |
| CCOc1ccc(C(C)(C)COCc2cccc(Oc3ccccc3)c2)cc1 | inactive |
| c1cc2c3c(cccc3c1)CC2 | inactive |

| SMILES | outcome |
| --- | --- |
| CCOC(=O)c1ccccc1C(=O)OCC | inactive |
| CCOS(=O)(=O)OCC | inactive |
| Cc1ccc(N)cc1N | inactive |
| Cc1ccc([N+](=O)[O-])cc1C | inactive |
| Nc1ccc2ccccc2c1 | inactive |
| O=P(Oc1ccccc1)(Oc1ccccc1)Oc1ccccc1 | inactive |
| ClC(Cl)(Cl)c1ccccc1 | inactive |
| CCOP(=S)(OCC)SCSCC | inactive |
| CC(Cl)(Cl)C(=O)O | inactive |
| c1ccc(OP(Oc2ccccc2)Oc2ccccc2)cc1 | inactive |
| CC(C)(C)OOC(C)(C)C | inactive |
| COCCOCCO | inactive |
| ClC1=C(Cl)C2(Cl)C3C(Cl)C(Cl)CC3C1(Cl)C2(Cl)Cl (stereo not given) | inactive |
| Nc1cc2c3c(c1)C(c1ccccc1)=N[C@@H](NC(=O)c1cccnc1)C(=O)N3CC2 | inactive |
| CCNc1nc(Cl)nc(NC(C)(C)C)n1 | inactive |
| O=[N+]([O-])c1ccccc1 | inactive |
| CC(Cc1ccc(OCC(=O)O)cc1)NCC(O)c1csc(C(F)(F)F)n1 (stereo not given) | inactive |
| CSC(C)(C)C=NO | inactive |
| CCOP(=S)(Oc1ccc([N+](=O)[O-])cc1)c1ccccc1 (stereo not given) | inactive |
| Nc1ccc(Cl)cc1 | inactive |
